{
  "source": "the supplement of paper PMC9262897",
  "about": "“Low-cost anti-mycobacterial drug discovery using engineered E. coli” (Nature Communications, 2022)",
  "note": "Structures can show the parent of a compound that is named as a salt. ± gives the standard deviation of the averaged measurements.",
  "data": [
    {"tested_on": "E. coli TESEC Alr+ wild-type control", "assay": "growth (OD600 after 10 h); higher = more growth (less inhibition)", "conditions": "compound 0.1 mM; raw OD600 reference: median of DMSO wells 0.49, cell-free background 0.052", "method": "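TESEC Mtb Alr E. coli (ΔaraC ΔtolC ΔentC Δalr ΔdadX, arabinose-inducible Mtb Alr) or the Alr+ wild-type control strain, grown in defined M9-fructose medium without D-alanine in 96-well plates with Prestwick library compounds at 0.1 mM and 1% DMSO. Low Alr induction is 0.1 µM arabinose and high induction is 10 mM arabinose.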", "values": [
      {"smiles": "CN1CCCC(n2nc(Cc3ccc(Cl)cc3)c3ccccc3c2=O)CC1", "note": "(centres undefined) [Azelastine HCl]", "growth": "0.472 ± 0.021"},
      {"smiles": "COC(=O)Nc1nc2ccc(SC(C)C)cc2[nH]1", "note": "[Methiazole]", "growth": "0.523 ± 0.037"},
      {"smiles": "CCCCNC(=O)NS(=O)(=O)c1ccc(C)cc1", "note": "[Tolbutamide]", "growth": "0.521 ± 0.12"},
      {"smiles": "CS(=O)(=O)OCCCCOS(C)(=O)=O", "note": "[Busulfan]", "growth": "0.445 ± 0.033"},
      {"smiles": "Fc1ccc([C@@H]2CCNC[C@H]2COc2ccc3c(c2)OCO3)cc1", "note": "[Paroxetine Hydrochloride]", "growth": "0.444 ± 0.026"},
      {"smiles": "CC1(C)O[C@@H]2C[C@H]3[C@@H]4C[C@H](F)C5=CC(=O)C=C[C@]5(C)[C@H]4[C@@H](O)C[C@]3(C)[C@]2(C(=O)CO)O1", "note": "[Flunisolide]", "growth": "0.418 ± 0.031"},
      {"smiles": "CNCCc1ccccn1", "note": "[Betahistine mesylate]", "growth": "0.557 ± 0.1"},
      {"smiles": "CC(C(=O)O)c1ccc(C(=O)c2cccs2)cc1", "note": "(centres undefined) [Suprofen]", "growth": "0.605 ± 0.029"},
      {"smiles": "CCCCCCCCNC(C)C(O)c1ccc(SC(C)C)cc1", "note": "(centres undefined) [Suloctidil]", "growth": "0.0529 ± 0.0091"},
      {"smiles": "CCCc1cc(C(N)=S)ccn1", "note": "[Prothionamide]", "growth": "0.57 ± 0.0073"},
      {"smiles": "CCC[C@@H]1C[C@@H](C(=O)N[C@@H]([C@H]2O[C@H](SC)[C@H](O)[C@@H](O)[C@H]2O)[C@@H](C)O)N(C)C1", "note": "[Lincomycin hydrochloride]", "growth": "0.486 ± 0.057"},
      {"smiles": "C[C@]12CC[C@@H]3c4ccc(O)cc4C[C@@H](CCCCCCCCC[S+]([O-])CCCC(F)(F)C(F)(F)F)[C@H]3[C@@H]1CC[C@@H]2O", "note": "(some centres undefined) [Fulvestrant]", "growth": "0.439 ± 0.024"},
      {"smiles": "CN(C)CCCSC(=N)N", "note": "[Dimaprit dihydrochloride]", "growth": "0.617 ± 0.017"},
      {"smiles": "CN1CCN(c2c(F)cc3c(=O)c(C(=O)O)cn4c3c2SCC4)CC1", "note": "[Rufloxacin]", "growth": "0.0549 ± 0.00072"},
      {"smiles": "CC(=O)OCC(=O)[C@@]1(OC(C)=O)[C@@H](C)C[C@H]2[C@@H]3C[C@H](F)C4=CC(=O)C=C[C@]4(C)[C@@]3(F)[C@@H](O)C[C@@]21C", "note": "[Diflorasone Diacetate]", "growth": "0.398 ± 0.015"},
      {"smiles": "CS(=O)(=O)c1ccc([C@@H](O)[C@@H](CO)NC(=O)C(Cl)Cl)cc1", "note": "[Thiamphenicol]", "growth": "0.206 ± 0.015"},
      {"smiles": "CSc1nc2cc(Cl)c(Oc3cccc(Cl)c3Cl)cc2[nH]1", "note": "[Triclabendazole]", "growth": "0.0897 ± 0.0096"},
      {"smiles": "CC(C)(CO)C(O)C(=O)NCCCO", "note": "(centres undefined) [Panthenol (D)]", "growth": "0.5 ± 0.047"},
      {"smiles": "Cc1onc(-c2ccccc2Cl)c1C(=O)N[C@@H]1C(=O)N2[C@@H]1SC(C)(C)[C@@H]2C(=O)O", "note": "[Cloxacillin sodium salt]", "growth": "0.514 ± 0.11"},
      {"smiles": "OCCN(CCO)c1nc(N2CCCCC2)c2nc(N(CCO)CCO)nc(N3CCCCC3)c2n1", "note": "[Dipyridamole]", "growth": "0.0816 ± 0.027"},
      {"smiles": "CN(C)CCN(Cc1ccc(Cl)cc1)c1ccccn1", "note": "[Chloropyramine hydrochloride]", "growth": "0.432 ± 0.016"},
      {"smiles": "CCCCOC(=O)c1ccc(N)cc1", "note": "[Butamben]", "growth": "0.452 ± 0.0073"},
      {"smiles": "Nc1c(Br)cc(Br)cc1CN[C@H]1CC[C@H](O)CC1", "note": "[Ambroxol hydrochloride]", "growth": "0.626 ± 0.055"},
      {"smiles": "C[C@]12CC[C@@H]3c4ccc(OS(=O)(=O)O)cc4CC[C@H]3[C@@H]1CCC2=O", "note": "[Estropipate]", "growth": "0.534 ± 0.11"},
      {"smiles": "CC(NCCC(c1ccccc1)c1ccccc1)c1ccccc1", "note": "(centres undefined) [Fendiline hydrochloride]", "growth": "0.0558 ± 0.011"},
      {"smiles": "C[C@@H]1C[C@H]2[C@@H]3C[C@H](F)C4=CC(=O)C=C[C@]4(C)[C@@]3(F)[C@@H](O)C[C@]2(C)[C@@]1(O)C(=O)COC(=O)C(C)(C)C", "note": "[Flumethasone pivalate]", "growth": "0.521 ± 0.057"},
      {"smiles": "COc1cc(C(=O)NC2CCCNC2)cc(OC)c1OC", "note": "(centres undefined) [Troxipide]", "growth": "0.504 ± 0.1"},
      {"smiles": "COCCc1ccc(OCC(O)CNC(C)C)cc1", "note": "(racemic) [Metoprolol-(+,-) (+)-tartrate salt]", "growth": "0.494 ± 0.11"},
      {"smiles": "CC(Oc1c(Cl)cccc1Cl)C1=NCCN1", "note": "(centres undefined) [Lofexidine]", "growth": "0.555 ± 0.044"},
      {"smiles": "N#CC(c1ccc(Cl)cc1)c1c(Cl)cc(-n2ncc(=O)[nH]c2=O)cc1Cl", "note": "(centres undefined) [Diclazuril]", "growth": "0.156 ± 0.17"},
      {"smiles": "Cc1cc(C(C)(C)CC(C)(C)C)ccc1OCCOCC[N+](C)(C)Cc1ccccc1", "note": "[Methyl benzethonium chloride]", "growth": "0.0474 ± 0.00066"},
      {"smiles": "CC(=O)CC(c1ccc([N+](=O)[O-])cc1)c1c(O)c2ccccc2oc1=O", "note": "(centres undefined) [Acenocoumarol]", "growth": "0.503 ± 0.0074"},
      {"smiles": "COCC1=C(C(=O)OC(C)OC(=O)OC(C)C)N2C(=O)[C@@H](NC(=O)/C(=N\\OC)c3csc(N)n3)[C@H]2SC1", "note": "(some centres undefined) [Cefpodoxime proxetil]", "growth": "0.425 ± 0.044"},
      {"smiles": "CC(=O)OCC(=O)[C@@]12OC(C)(C)O[C@@H]1C[C@H]1[C@@H]3C[C@H](F)C4=CC(=O)C=C[C@]4(C)[C@@]3(F)[C@@H](O)C[C@@]12C", "note": "[Fluocinonide]", "growth": "0.499 ± 0.058"}
    ]}
  ]
}
